Assay outcomes from PubChem BioAssay.
TGFb inhibitor – blocks TGF-b signaling; HepG2 CAGA-GFP TGF-b/SMAD3 reporter, GFP fluorescence, 18 h; TGF-beta stimulated, 500 pg/mL final; Potency, µM (highest dose often 46.1 µM), for the others: at the highest dose activity, negative = inhibition, actives largely listed as inhibitors; hit rate 1.2% among 410,000; note: potency is the fitted concentration of half-maximal effect; % is set by controls: 0 for no effect and ±100 for the full control effect; nearly all actives have a fitted effect of over 65% in size
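HEPG2 CAGA-GFP, 1000 cells/well; 2 h settle, 37 C; cpd via pin tool; TGF-b 500 pg/mL final; 18 h, 37 C; GFP imaging ex488/em500-530; %Activity normalised to -TGF-b and +DMSO controls; CRC fit, curve class.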
HepG2 viability – counter-screen for TGF-b inhibitors: cytotoxicity in HepG2 cells | HepG2 CAGA-GFP viability, ATP luminescence, 18 h | Potency, µM (doses to about 46.1 µM), without a hit: at the top dose activity change, negative = cytotoxicity, usual class: cytotoxic | hit rate 0.76% among 410,000; note: potency is the fitted concentration of half-maximal effect
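CellTiter-Glo luminescence gave cytotoxicity after 18 hours at 37 degrees C. The cells were HepG2 CAGA-GFP in 1% FBS DMEM, stimulated with 500 pg/mL TGF-beta after compound addition. %Activity was normalised to no-cell wells (complete cell-killing) and DMSO (no toxicity), and curves were fitted and classified.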
IL-1B inflam inh – blocks inflammasome-driven IL-1 beta release. THP-1 LPS/ATP IL-1B secretion, AlphaLISA, 16 h; active compounds read low. activity change, % at 57.5 µM. hit rate 4.7% among 360,000. AID 743279; in the data active = activity change below about -50%; inconclusive = mostly about -30% to -49%; note: % is set by controls: 0 for no effect and ±100 for the full control effect
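THP-1 cells pretreated 1 hr with compounds (up to 57.5 uM final), then stimulated with LPS (250 ng/mL final) plus ATP (1.25 mM final); secreted IL-1B measured by AlphaLISA after 16 hr, decreased signal indicating inhibition.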
ATXN2 expr inh – reduces ATXN2 reporter expression in HEK-293 cells; Potency, µM (doses to about 57 µM), for inactives: top-dose activity change, negative = inhibition, most hits filed as inhibitors; hit rate 0.72% among 360,000; HEK-293 ATXN2-luciferase reporter, luminescence, 24 h; note: potency is the fitted concentration of half-maximal effect; % is set by controls: 0 for no effect and ±100 for the full control effect; nearly all actives have a fitted effect of over 55% in size
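qHTS (up to 57 uM final) was run with 24 h compound exposure of reporter cells at 37 °C. Each well was multiplexed: SteadyGlo luminescence measured ATXN2-luciferase expression after a fluorogenic Gly-Phe-AFC viability readout (25 uM final).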
S2 tox – viability counter-screen for ATXN expression inhibitors; S2 cells (HEK-293 line with an ATXN2-luciferase reporter) viability, CellTiter-Fluor protease fluorescence, 24 h; Potency, µM (series often up to 56.7 µM), usual class: cytotoxic; hit rate 0.49% among 400,000; note: potency is the fitted concentration of half-maximal effect; nearly all actives have a fitted effect of over 40% in size
* marks the source's active call; other numbers are inactive results; i = inactive; ? = inconclusive; nt = no result given; ! = not confirmed by another sample; [ ] = dose if it differs, or a comment. Compounds with a hit are over-represented: about 5.7% of the library has one in this group of screens. Unless noted, calls come from the whole dose curve; as a rule, active = well fitted curve in the direction sought with a large enough effect; inconclusive = small, poorly fitted or top-dose-only effect, or another doubt; inactive = no such curve, though single readings can be large; an effect the other way counts as inactive or inconclusive.

SMILES	TGFb inhibitor	HepG2 viability	IL-1B inflam inh	ATXN2 expr inh	S2 tox
CC(C)C[C@H]1CN=C(Nc2ccccc2)N1CCCC1CCCCC1	-26%	-22%	-63*	25µM*	nt
CCc1ccccc1N1CC(c2nc3ccccc3n2Cc2cccc(C)c2)CC1=O (stereo not drawn)	6.3µM*	-33%	nt	?	?
COc1ccc(CC(=O)NCc2nc3cccnc3n2Cc2ccc(C)cc2)cc1OC	-24%	-29%	nt	nt	nt
CC(=O)C1=CCC(c2ccc(Cl)cc2)N(S(=O)(=O)c2ccc(C)cc2)C1 (stereo not drawn)	?	-2%	-57*!	?	?
Cc1cc(N2CCN(C)CC2)nc2ccc(NC(=S)NCCCN3CCc4ccccc4C3)cc12	-6%	-23%	-92*	32µM*	18µM*
CCc1ccccc1NC(=O)CN1CCCN(Cc2cc(C)ccc2C)S1(=O)=O	18µM*	-35%	nt	nt	nt
O=C(Cn1c(=O)nc(-c2ccccc2F)c2cc(Cl)ccc21)Nc1ccccc1C(F)(F)F	23%	2%	nt	nt	nt
C#CCN(C[C@H]1[C@H](OC(=O)NCc2ccco2)[C@H](OC(=O)NCc2ccco2)C[C@@H](C(=O)OC)[C@H]1C(=O)OC)S(=O)(=O)c1ccc(C)cc1	-11%	-1%	-72*	-4%	i
O=C(O)CN1C(=O)/C(=C\c2cccc(OCc3ccc(Cl)cc3Cl)c2)SC1=S	-5%	-18%	-16	7%[2.22 µM]	i
CCOC1=C2[C@H](c3ccccc3)N(S(=O)(=O)c3ccc(C)cc3)C(C(C)(C)C)[C@H]2C(C#N)(C#N)C(C#N)(C#N)C1 (stereo partly drawn)	10µM*	16µM*	-64*	25µM*	18µM*
CCC1CN(C(=O)N2CCC(C(=O)NCCc3ccc(OC)cc3OC)CC2)c2cc(C)ccc2O1 (stereo not drawn)	?	-22%	nt	nt	nt
O=[N+]([O-])/C=C/c1cn(Cc2ccccc2)c2ccccc12	?	-47%	-70*	?	?
Clc1ccc(NNc2ccnc3cc(Cl)ccc23)cc1	4%	-9%	-30	-5%	i
CN(Cc1cnn(-c2ccccc2)c1)C(=O)c1cccc(S(=O)(=O)N(C)c2ccccc2)c1	-9%	-23%	-23	nt	?
O=C(NC1CCCC1)c1ccc(Cl)s1	-3%	-13%	-14	6%	i
COc1ccc(CNCC(O)(c2ccc(F)cc2)c2ccc(F)cc2)cc1OC	?	-41%	?	-26%	i
COc1cc2c(cc1NC(=O)C(C)Sc1cccc[n+]1[O-])oc1ccccc12 (stereo not drawn)	?	-36%	-55*	0%	i
C/C(=N\NC(=O)c1cc(-c2ccc(C)s2)nc2ccccc12)c1cccnc1	1%	0%	-53*	5%	i
CC(C)c1cnc2c(c1SCC(=O)c1ccc(Cl)cc1)c(=O)n(C)c(=O)n2C	-28%	-24%	nt	nt	nt
CC1NC(=O)NC1CCCCCC(=O)NCCc1ccccc1 (stereo not drawn)	25%	7%	-96*	3%	i
COc1ccc(/C=C/C(=O)Nc2nc3n(n2)C(c2ccc(F)cc2)C=C(c2ccccc2)N3)cc1 (stereo not drawn)	48%	-64%	nt	1%	i
COc1ccc(-c2cc(=O)c3ccccc3s2)cc1	-21%	-39%	-60*	100%	i
CC(NS(=O)(=O)c1ccccc1[N+](=O)[O-])c1ccccn1 (stereo not drawn)	3%	5%	nt	nt	nt
COc1ccc(CNC(=O)c2cnn(-c3nccc(-c4ccco4)n3)c2C)cc1OC	nt	nt	nt	nt	i
Cc1ccc(C(=O)N(Cc2cc3cccc(C)c3nc2N2CCC(O)CC2)C2CC2)cc1	nt	nt	nt	nt	i
CCOC(=O)C1CCN(c2c(C(=O)c3ccc(OCC)cc3)cnc3ccc(OC)cc23)CC1	8.9µM*	-32%	nt	?	?
Cc1c(CCOc2ccc(C(=O)O)cc2)c2cc(Cl)ccc2n1C(c1ccccc1)c1ccccc1	nt	nt	nt	-20%	nt
COc1ccccc1NC(=O)Nc1nc(CC(=O)N2CCN(c3ccccc3OC)CC2)cs1	-7%	40%	-56*	-31%	?
CC(C)(CC(=O)NCc1ccc(Cl)cc1Cl)CC1=NS(=O)(=O)c2ccccc2N1	?	-51%	nt	25µM*	i
